Experimental data from PubChem BioAssay.
Activity calls are given as the source filed them.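 Rule for the calls, unless noted: active = compound raises insulin release from rat beta cells at 5 mM glucose, no numeric limit stated; inactive = the rest.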

Tests used:
[1] = stimulators of nuclear beta-catenin in C2C12, primary screen, imaging, WNT3A-conditioned medium, mouse C2C12, NPC library (AID 1117326; in the data active = nuclear beta-catenin stimulation mostly above about 4.2%, no sharp cut-off; inactive = mostly below about 10%; note: reference of the scale not given here); conditions: stronger effect = higher value
[2] = stimulators of insulin release from INS-1E, primary screen, cell-based, 5 mM glucose, NPC library (AID 1117329); conditions: rat INS-1E insulin secretion, at 10 µM, stronger effect = higher value; note: reference of the scale not given here
[3] = growth inhibition of GSK3B-pretreated HCT116 cells – cell-based, CellTiter-Glo, 0.2 to 20 µM (AID 1117336;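 active = compounds lowering colon cancer cell viability after pretreatment blocking the GSK3B kinase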); conditions: HCT116 viability after GSK3B inhibitor, at 20 µM, stronger effect = higher value
[4] = inhibition of endothelial tube formation, primary screen, imaging, VEGF stimulated, CD31 staining, tube area, NPC library (AID 1117340;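 active = compound that reduces growth-factor-driven endothelial tube area in a mixed cell culture, no cutoff stated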); conditions: VEGF-stimulated ADSC/ECFC co-culture, at 10 µM, stronger effect = higher value
[5] = glucagon-like peptide 1 release enhancers, primary assay, NCI-H716 cell line, NPC library (AID 1117341;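 active = compound raises GLP1 secretion from the human gut endocrine cells, with no numeric limit stated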; note: reference of the scale not given here); conditions: NCI-H716 cells, at 10 µM, stronger effect = higher value
[6] = HCT116 colon cancer cell growth inhibition, primary screen, CellTiter-Glo luminescence, NPC library (AID 1117342;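 active = compounds that lower survival of HCT116 colon cancer cells in the luminescence readout, no numeric limit stated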); conditions: at 20 µM (top of the series)
[7] = CellTiter-Glo luminescent readout of SW480 viability loss, NPC library primary (AID 1117343;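 active = compounds that lower viability of the colon cancer cells in the luminescence readout, with no numeric limit stated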); conditions: CellTiter-Glo luminescence; at 20 µM (top of the series)
[8] = decreased DLD-1 cellular survival, CellTiter-Glo luminescent readout, NPC compound collection, primary HTS (AID 1117346;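 active = compounds that lower survival of DLD-1 colon cancer cells in the luminescence readout, no cutoff given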); conditions: DLD-1 viability, CellTiter-Glo luminescence; at 20 µM (top of the series)

Oc1ccc(CCNCCCCCCNCCc2ccccc2)cc1O
active: insulin secretion stimulation [2] 27.8% | viability decrease [3] 83.3% | inhibition of viability [6] 83.5% | viability decrease (inhibition) [7] 99.5% | viability decrease (inhibition) [8] 101%
inactive: nuclear beta-catenin stimulation ([1]; at 10 µM) 5% | tube area decrease [4] 31.4% | GLP1 secretion stimulation [5] 0.6%
0.9%: nuclear beta-catenin stimulation ([1]; stimulation, at 2 µM)

COC(=O)c1cc(S(C)(=O)=O)ccc1OC
3.6%: nuclear beta-catenin stimulation ([1]; stimulation, at 2 µM)
inactive: nuclear beta-catenin stimulation ([1]; at 10 µM) 1% | insulin secretion stimulation [2] 2% | viability decrease [3] -2.3% | tube area decrease [4] -4.1% | GLP1 secretion stimulation [5] -1.3% | inhibition of viability [6] 6.4% | viability decrease (inhibition) [7] -3.4% | viability decrease (inhibition) [8] -1.9%

C=CCN1C(=O)C(CC(C)C)NC1=S (configuration not stated)
active: viability decrease (inhibition) [7] 2.8%
0.3%: nuclear beta-catenin stimulation ([1]; stimulation, at 2 µM)
inactive: nuclear beta-catenin stimulation ([1]; at 10 µM) 0% | insulin secretion stimulation [2] -1.4% | viability decrease [3] -1.7% | tube area decrease [4] -6.4% | GLP1 secretion stimulation [5] -4% | inhibition of viability [6] -4.1% | viability decrease (inhibition) [8] -17.7%

CC(C)C[C@@H](N)C(=O)O
inactive: nuclear beta-catenin stimulation ([1]; at 10 µM) 3.4% | insulin secretion stimulation [2] -0.8% | viability decrease [3] -7.15% | tube area decrease [4] 11.2% | GLP1 secretion stimulation [5] 0.3% | inhibition of viability [6] 9.1% | viability decrease (inhibition) [7] 3.6% | viability decrease (inhibition) [8] -1.8%
1.7%: nuclear beta-catenin stimulation ([1]; stimulation, at 2 µM)

Oc1cn2c(n1)Nc1ccc(Cl)c(Cl)c1C2
2.5%: nuclear beta-catenin stimulation ([1]; stimulation, at 2 µM)
active: tube area decrease [4] 40.1%
inactive: nuclear beta-catenin stimulation ([1]; at 10 µM) 0.1% | insulin secretion stimulation [2] 0.6% | viability decrease [3] -54.9% | GLP1 secretion stimulation [5] 4.1% | inhibition of viability [6] -2.2% | viability decrease (inhibition) [7] -21.9% | viability decrease (inhibition) [8] -16.9%

Cc1cc(OCCOCC[N+](C)(C)Cc2ccccc2)ccc1C(C)(C)CC(C)(C)C
6.8%: nuclear beta-catenin stimulation ([1]; stimulation, at 2 µM)
inactive: nuclear beta-catenin stimulation ([1]; at 10 µM) 3% | insulin secretion stimulation [2] 0.6%
active: viability decrease [3] 101% | tube area decrease [4] 107% | GLP1 secretion stimulation [5] 98.1% | inhibition of viability [6] 102% | viability decrease (inhibition) [7] 141% | viability decrease (inhibition) [8] 103%

CON=C(C(=O)N[C@@H]1C(=O)N2C(C(=O)O)=C(C[N+]3(C)CCCC3)CS[C@H]12)c1csc(N)n1
0.2%: nuclear beta-catenin stimulation ([1]; stimulation, at 2 µM)
inactive: nuclear beta-catenin stimulation ([1]; at 10 µM) -2.1% | insulin secretion stimulation [2] 3.1% | viability decrease [3] 4.1% | tube area decrease [4] 2.5% | GLP1 secretion stimulation [5] -0.7% | inhibition of viability [6] -21.3% | viability decrease (inhibition) [7] -14.4% | viability decrease (inhibition) [8] -9.8%

CN(C)[C@@H]1C(=O)C(C(=O)NCN2CCCC2)=C(O)[C@@]2(O)C(=O)C3=C(O)c4c(O)cccc4[C@@](C)(O)C3C[C@@H]12 (some centres not stated)
active: GLP1 secretion stimulation [5] 25.3%
3.1%: nuclear beta-catenin stimulation ([1]; stimulation, at 2 µM)
inactive: nuclear beta-catenin stimulation ([1]; at 10 µM) 3.5% | insulin secretion stimulation [2] 2.3% | viability decrease [3] -20.7% | tube area decrease [4] -7.9% | inhibition of viability [6] 3.4% | viability decrease (inhibition) [7] -73.8% | viability decrease (inhibition) [8] 2.6%
